Laboratory results: PubChem BioAssay AID651860 (Broad Institute, 2012)
Entries with a potency or affinity are not part of this list. Calls of active or inactive are those of the source.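 Rule for the calls: active = compounds lowering HepG2 cell ATP luminescence with a fitted half-maximal concentration at most twice the top tested dose; inconclusive = flat fit with 30 to 70 percent signal loss, or poor fit; inactive = the rest.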

Assay: HepG2 cell cytotoxicity, dose response, cytotoxicity control, luminescence plate reader, powder samples, set 2 (AID 651860)
Conditions: HepG2 viability, CellTiter-Glo ATP luminescence, 48 h; series mostly up to 26 µM
For `Cc1ccc(S(=O)(=O)NNc2nc(N3CC(O)CC3C(=O)O)nc3ccccc23)cc1` (centres undefined), the outcome was “inactive”. For `O=C(O)[C@H]1CCCC[C@H]1C(=O)N1CCc2ccccc2[C@H]1CNc1nc(Cl)nc2ccccc12`, the outcome was “inactive”. For `O=C(NC[C@@H]1c2ccccc2CCN1C(=O)[C@@H]1CCCC[C@@H]1C(=O)O)c1ccccc1`, the outcome was “inactive”. For `O=C(O)C1CCCCC1C(=O)N1CCc2ccccc2[C@H]1C(=O)NCCc1ccccc1` (some centres undefined), the outcome was “inactive”. With `O=C(Cc1ccccc1)NC[C@@H]1c2ccccc2CCN1C(=O)[C@@H]1CCCC[C@@H]1C(=O)O` the outcome was “inactive”. With `O=C(NC[C@@H]1c2ccccc2CCN1C(=O)[C@@H]1CCCC[C@@H]1C(=O)O)c1ccc(CCl)cc1` the outcome was “inactive”. For `CC(C)OC(=O)C(C(=O)C(F)(F)F)c1cc(NS(=O)(=O)c2ccccc2)c2ccccc2c1O` (centres undefined), the outcome was “inactive”. For `O=C(O)/C=C\C(=O)N1CCc2ccccc2C1CN1C(=O)c2ccccc2C1=O` (centres undefined), the outcome was “inactive”. For `O=C(O)CCC(=O)N1CCc2ccccc2C1CN1C(=O)c2ccccc2C1=O` (centres undefined), the outcome was “inactive”. With `O=C(O)C1CCCCC1C(=O)N1CCc2ccccc2C1CN1C(=O)c2ccccc2S1(=O)=O` (centres undefined) the outcome was “inactive”. For `O=C1c2ccccc2C(=O)N1CC1c2ccccc2CCN1C(=O)Cc1ccccc1` (centres undefined), the activity change, negative = cytotoxic was -3.5% [at 6 µM] (inactive). With `COC(=O)[C@@H]1CCCC[C@@H]1C(=O)N1CCc2ccccc2[C@@H]1CN1C(=O)c2ccccc2C1=O` the outcome was “inactive”. With `O=C(NC[C@@H]1c2ccccc2CCN1C(=O)[C@@H]1CCCC[C@@H]1C(=O)O)c1ccc(CN2CCOCC2)cc1` the outcome was “inactive”. With `O=C(O)CCCC(=O)N1CCc2ccccc2C1CN1C(=O)c2ccccc2C1=O` (centres undefined) the outcome was “inactive”. In the case of `O=C(NCCO)c1ccccc1C(=O)NC[C@@H]1c2ccccc2CCN1C(=O)C1CCCCC1C(=O)O` (some centres undefined), the outcome was “inactive”. In the case of `COc1ccccc1CCNC(=O)[C@@H]1c2ccccc2CCN1C(=O)C1CCCCC1C(=O)O` (some centres undefined), the outcome was “inactive”. With `O=C(O)[C@H]1CCCC[C@H]1C(=O)N1CCc2ccccc2[C@H]1CNS(=O)(=O)c1ccc([N+](=O)[O-])cc1` the outcome was “inactive”. For `O=C(O)[C@H]1CCCC[C@H]1C(=O)N1CCc2ccccc2C1` (racemic), the outcome was “inactive”. In the case of `Cc1ccc(S(=O)(=O)NNc2nc(NCC(N)=O)nc3ccccc23)cc1`, the outcome was “inactive”. With `COC(=O)[C@H]1CCCC[C@H]1C(=O)N1CCc2ccccc2[C@H]1CN1C(=O)c2ccccc2C1=O` the outcome was “inactive”. For `Cc1cc(C)c(S(=O)(=O)Nc2nc(NCCO)nc3ccccc23)c(C)c1`, the outcome was “inactive”. With `O=C1c2ccccc2C(=O)N1CC1=NCCc2ccccc21` the outcome was “inactive”. With `COC(=O)CNc1nc(NS(=O)(=O)c2c(C)cc(C)cc2C)c2ccccc2n1` the outcome was “inactive”. With `O=C(NCCCN1CCOCC1)c1ccccc1C(=O)NC[C@@H]1c2ccccc2CCN1C(=O)C1CCCCC1C(=O)O` (some centres undefined) the outcome was “inactive”. In the case of `CC(C)CNc1nc(NS(=O)(=O)c2ccccc2)c2ccccc2n1`, the outcome was “inactive”. For `O=C(O)[C@H]1CCCC[C@H]1C(=O)N1CCc2ccccc2[C@H]1CNS(=O)(=O)c1ccccc1`, the outcome was “inactive”. For `COC(=O)[C@@H]1CCCC[C@@H]1C(=O)N1CCc2ccccc2[C@H]1CN1C(=O)c2ccccc2C1=O`, the outcome was “inactive”. For `O=C(NCCc1ccccc1)c1ccccc1C(=O)NC[C@@H]1c2ccccc2CCN1C(=O)C1CCCCC1C(=O)O` (some centres undefined), the outcome was “inactive”. In the case of `O=C(O)[C@H]1CCCC[C@H]1C(=O)N1CCc2ccccc2C1CCN1C(=O)c2ccccc2C1=O` (some centres undefined), the outcome was “inactive”. With `CCOC(=O)C(C(=O)OCC)c1cc(CN2C(=O)c3ccccc3C2=O)c2ccccc2n1` the outcome was “inactive”. For `O=C(O)C1CCCCC1C(=O)N1CCc2ccccc2C1c1ccccc1` (centres undefined), the outcome was “inactive”. With `NC(=O)c1ccccc1C(=O)NC[C@@H]1c2ccccc2CCN1C(=O)[C@@H]1CCCC[C@@H]1C(=O)O` the outcome was “inactive”. In the case of `Cc1ccccc1S(=O)(=O)Nc1cc(C(C(=O)OC(C)C)C(=O)C(F)(F)F)c(O)c2ccccc12` (centres undefined), the outcome was “inactive”. With `O=C(NC[C@@H]1c2ccccc2CCN1C(=O)[C@@H]1CCCC[C@@H]1C(=O)O)OCC1c2ccccc2-c2ccccc21` the outcome was “inactive”.
